In PubChem BioAssay (NCATS) one finds Potency and outcome data, which are given here for eleven molecules.

Each structure is given as a SMILES string. “And” between values parts separate entries of the source, which are not always exact repeats. Equal values may be shown once. Results filed as inconclusive are left out. The source holds several records for some structures; these can differ, active in one and inactive in another. The source made the active and inactive calls. Calls come from the whole dose curve; as a rule, active = well fitted curve in the direction sought with a large enough effect; inconclusive = small, poorly fitted or top-dose-only effect, or another doubt; inactive = no such curve, though single readings can be large; an effect the other way counts as inactive or inconclusive.

Test [1] has as its target Phospholipid hydroperoxide glutathione peroxidase GPX4 (Homo sapiens) (UniProt P36969). Nature of the test: Primary qHTS Assay for Inhibitors of Recombinant Selenoprotein Glutathione Peroxidase 4 (GPX4) (AID 1845192). Note: nearly all actives have a fitted effect of over 65% in size. Summed up: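 Steps: GPX4 plus compound, 30 min RT; add GR/GSH/NADPH master mix; start with cumene hydroperoxide; read 340/450 nm fluorescence at 0 and 15 min. Finals were 200 nM GPX4, 1 mM GSH, 0.5 mM CHP, 0.5 mM NADPH, 100 nM GR.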

Test [2] concerns the target Glutathione peroxidase 1 (Homo sapiens) (UniProt P07203). Nature of the test: Primary qHTS Assay for Inhibitors of Recombinant Selenoprotein Glutathione Peroxidase 1 (GPX1) (AID 1845191). Note: nearly all actives have a fitted effect of over 65% in size. Note: potency is the fitted concentration of half-maximal effect. Summed up:
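GR-coupled readout: NADPH consumption tracked by fluorescence, ex 340/em 450 nm, at t=0 and after 15 min at RT. Final mix 10 nM GPX1, 1 mM GSH, 0.5 mM CHP, 0.5 mM NADPH, 100 nM GR, 0.01% BSA, following 30 min enzyme–compound preincubation.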
(In qHTS, concentration-response curves come from the screen itself.)

The target in test [3] is Luciferin 4-monooxygenase (Photinus pyralis) (UniProt P08659). The experiment in a line: Primary firefly luciferase (FLuc) qHTS assay for identification of artifact compounds. (AID 1845220). Note: nearly all actives have a fitted effect of over 60% in size. The following applies: outcome: dose series up to 54.1 µM unless noted. Summed up:
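Enzymatic FLuc inhibition assay: compounds pre-exposed to luciferin/ATP (10 uM each) for 15 min, then purified P. pyralis enzyme at 10 nM added. Read-out: luminescence at 5 min.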

Test [4] in a line: Primary fluorescence-based thiol-reactive (MSTI) qHTS assay for identification of artifact compounds. (AID 1845221).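 Note: series mostly up to about 54 µM; thiol-reactive compounds lower the probe fluorescence signal; nearly all actives have a fitted effect of over 65% in size.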 Summed up: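 Curve-fitted percent inhibition (4-parameter Hill) derived from fluorescence, Ex 525/Em 598 nm, scaled with Acetyl-MSTI and MSTI; 1 h incubation at room temperature.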
Test [5] deals with Nanoluciferase (engineered Oplophorus gracilirostris luciferase). The experiment in a line: Primary Nanoluciferase (NLuc) qHTS assay for identification of artifact compounds. (AID 1845222).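 Note: NLuc secreted into diluted conditioned medium of S16 cells; series mostly up to about 54 µM.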 The procedure, abridged: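 S16 cell supernatant NLuc, 1:55; cpds qHTS; 15 min RT dark; Nano-Glo substrate 1:100, 5 min; luminescence; Hill fit of % inhibition.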
Test [6] is described as follows: Primary redox qHTS assay for identification of artifact compounds. (AID 1845223). Summed up:
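Redox-cycling detection via DTT (250 uM final) oxidation coupled to Amplex Red (25 uM)/HRP (250 mU/mL) in HBSS. 15 min preincubation plus 30 min after DTT, room temperature. Ex/Em 525/598 nm; 4-parameter Hill fit against DMSO and 10 uM DA3003.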

Chain of Phospholipid hydroperoxide glutathione peroxidase GPX4 (Homo sapiens) (P36969 whole entry, looked up): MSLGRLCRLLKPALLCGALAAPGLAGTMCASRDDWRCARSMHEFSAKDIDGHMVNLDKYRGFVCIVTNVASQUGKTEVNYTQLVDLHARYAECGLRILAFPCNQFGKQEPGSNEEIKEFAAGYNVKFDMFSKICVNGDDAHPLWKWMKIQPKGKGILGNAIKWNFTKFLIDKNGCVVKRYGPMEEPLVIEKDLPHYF
Chain of Glutathione peroxidase 1 (Homo sapiens) (P07203 whole entry, looked up): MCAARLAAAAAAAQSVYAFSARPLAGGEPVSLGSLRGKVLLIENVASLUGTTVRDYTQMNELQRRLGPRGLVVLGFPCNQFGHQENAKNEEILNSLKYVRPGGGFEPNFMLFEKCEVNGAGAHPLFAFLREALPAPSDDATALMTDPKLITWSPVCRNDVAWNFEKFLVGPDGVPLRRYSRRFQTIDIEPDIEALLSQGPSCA

As to `CN(C)CCN(Cc1ccccc1)c1ccccn1`, in test [1], the Potency result was “inactive”.
Consider `COc1ccc2cc1Oc1ccc(cc1)C[C@H]1c3c(cc4c(c3Oc3cc5c(cc3OC)CCN(C)[C@@H]5C2)OCO4)CCN1C`, for which the Potency entry in test [2], in test [1] and in test [4] was “inactive” in each case. For the same molecule, the result in test [3], in test [5] and in test [6] was inactive.
For `Nc1ccc(S(=O)(=O)Nc2nccs2)cc1`, the Potency entry in test [2], in test [1] and in test [4] was “inactive” each time. The outcome in test [3], in test [5] and in test [6] was inactive.
As to `O=c1[nH]cnc2c1ncn2[C@@H]1O[C@H](CO)[C@@H](O)[C@H]1O`, the Potency result in test [2], in test [1] and in test [4] was “inactive” in each case. The call in test [3], in test [5] and in test [6] was inactive.
On to `C[C@@H]1C[C@H]2[C@@H]3C[C@H](F)C4=CC(=O)C=C[C@]4(C)[C@@]3(F)[C@@H](O)C[C@]2(C)[C@@]1(O)C(=O)CO`, for which the Potency entry in test [2], in test [1] and in test [4] was “inactive” each time. The molecule was classed as inactive in test [3], in test [5] and in test [6].
On to `O=C(CCCN1CCN(c2ccccn2)CC1)c1ccc(F)cc1`, for which the Potency entry in test [2], in test [1] and in test [4] was “inactive” throughout. For the same molecule, the result in test [3], in test [5] and in test [6] was inactive.
As to `COc1cc(C)c(Cc2cnc(N)nc2N)cc1OC`, the Potency entry in test [1] was “inactive”.
In the case of `Nc1nc2c(ncn2CCC(CO)CO)c(=O)[nH]1`, the Potency entry in test [2], in test [1] and in test [4] was “inactive” in each case. Besides, the outcome in test [3], in test [5] and in test [6] was inactive.
For the molecule `COc1ccc2[nH]c(S(=O)Cc3ncc(C)c(OC)c3C)nc2n1` (stereo unspecified), the Potency in test [2] is 9.04 µM (active) and inactive and 11.4 µM (active). Also, the Potency entry in test [1] and in test [4] was “inactive” each time. Besides, the molecule was called inactive in test [3], in test [5] and in test [6].
As for `OCC(O)CN1CCN(c2ccccc2)CC1` (stereo unspecified), the Potency entry in test [2], in test [1] and in test [4] was “inactive” throughout. The outcome in test [3], in test [5] and in test [6] was inactive.
Take `O=C1Nc2ccc(Cl)cc2[C@@](C#CC2CC2)(C(F)(F)F)O1`: the Potency entry in test [2], in test [1] and in test [4] was “inactive” in each case. In addition, the molecule was called inactive in test [3], in test [5] and in test [6].
